This excerpt belongs to a sample that is enriched for hits.
Tgondii IFNg = T. gondii growth inhibition under IFN-gamma; activity change, negative = inhibition, % (no concentration beside the values); Toxoplasma gondii growth in IFN-gamma-treated host cells; active compounds read low; AID 1259416; 69,000 compounds, 3.8% hits; in the data active = activity change below about -70%, passing the limit was not always enough;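 also: host cells are HeLa cells infected with Toxoplasma gondii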
Hits are given with their value; 0 = inactive; ! = a repeat was not active.

SMILES	Tgondii IFNg
COc1ccc2c(c1)N(C[C@H](C)CN(C)C)c1ccccc1S2	0
CCOc1ccc(CN2CCC(c3n[nH]c(=O)n3CC)CC2)cn1	0
COc1ccc(-c2nc3c(s2)CN(C(=O)Nc2ccc(Cl)cc2)CC3)cc1OC	0
COc1ccc2[nH]c(-c3nc(CCN(C)C(=O)c4ccncc4)no3)cc2c1	0
Cc1ccccc1OCC1CCCN(C(=O)c2noc(C)c2Cc2c(C)noc2C)C1 (centres undefined)	0
COc1ccc(-c2nc(CCNC(=O)c3ccc(C(F)(F)F)cc3)cs2)cc1	0
CO[C@H]1CN(C)C(=O)c2cc(NC(=O)c3nc4ccccc4s3)ccc2OC[C@H](C)NC[C@H]1C	-110.6
Cc1cc(C)c2c(n1)sc1c3ccccc3c(N)nc12	-102
CCCS(=O)c1ccc2nc(NC(=O)OC)[nH]c2c1 (centres undefined)	0
CC1=C(C(=O)NCCCN2CC(C)CC(C)C2)C2(CCCCCC2)OC1=O (centres undefined)	0
COc1ccc(S(=O)(=O)N(C)C[C@H]2OCCCC[C@H](C)Oc3ccc(NC(=O)Cc4ccccc4)cc3C(=O)N([C@@H](C)CO)C[C@H]2C)cc1	0
O=C(CCCC(=O)NCc1cccs1)NCc1cccs1	0
CCOc1ccc(C(=O)NCCc2csc(-c3cccc(F)c3)n2)cc1OCC	0
C[C@@H]1CN([C@H](C)CO)C(=O)c2cc(NC(=O)Nc3ccc(C(F)(F)F)cc3)ccc2O[C@@H](C)CCCCO[C@H]1CN(C)S(=O)(=O)c1ccc(Cl)cc1	0
Clc1nc2ccccc2nc1N1CCN(C2CCCCC2)CC1	0
O=C(Nc1cccnc1)c1cc(-c2cnc(-c3ccccc3)nc2)cn1CC1CC1	-77
O=C(CN1C(=O)CCc2cc(Br)ccc21)N1CCN(c2ccccc2)CC1	0
COc1ccc(S(=O)(=O)Nc2ccc3c(c2)C(=O)N([C@H](C)CO)C[C@@H](C)[C@@H](CN(C)S(=O)(=O)c2ccc(Cl)cc2)OCCCC[C@H](C)O3)cc1	-117
COc1ccc(-n2ccnc2-c2ccc(Sc3nncn3C)o2)cn1	0
O=C(NC1CCCCCC1)c1nc(Nc2ccc(F)cc2)c2ccccc2n1	0
C[C@H]1CCCCO[C@H](CN(C)S(=O)(=O)c2ccccc2)[C@@H](C)CN([C@@H](C)CO)C(=O)c2cc(NC(=O)Nc3ccc4c(c3)OCO4)ccc2O1	-91
Cc1nn(-c2ccccc2)c2sc(C(=O)Nc3nccs3)cc12	0
Cc1csc([C@H]2C[C@H]3CCN(C(=O)c4cnoc4C)C[C@@H]3O2)n1	0
CCN(Cc1ccccc1)C(c1ccc(C)cc1)c1nnnn1C1CCCC1 (centres undefined)	0
CN=C(NC#N)Nc1ccc(C2=NNC(=O)CC2C)cc1 (centres undefined)	0
SMILES	Tgondii IFNg
Cc1ccc(S(=O)(=O)NCc2cc(=O)[nH]c(-c3ccccn3)n2)cc1C	0
CCOCC1CN(Cc2ccc(C)s2)Cc2nn(C)cc21 (centres undefined)	0
Cc1cc(F)ccc1NC(=O)Cn1ncc2c(N3CCN(c4ccccc4)CC3)ncnc21	0
CCn1c(CC2CCNCC2)nn(CC2CC(c3ccccc3)=NO2)c1=O (centres undefined)	0
CN(Cc1csc(-c2ccccc2)n1)C(=O)c1cc2n(n1)CCCNC2	0
CCOc1cccc(C2c3[nH]c4ccccc4c3CCN2C(=O)c2ccco2)c1 (centres undefined)	-109
CO[C@@H]1CN(C)C(=O)c2cc(NC(=O)c3ccc(Oc4ccccc4)cc3)ccc2OC[C@H](C)NC[C@@H]1C	-97
COc1ccc(CCNC(=O)CN2CCCC3(CNC(=O)O3)C2)cc1 (centres undefined)	0
COc1ccc(C(=O)N2CCC3(CC2)Nc2ccccc2-n2cccc23)cc1	0
CC(C)c1nn(-c2ccccc2)c2c1C(c1ccoc1)CC(=O)N2 (centres undefined)	0
O=C(Nc1cccnc1)c1cc(-c2cnc(N3CCCC3)nc2)cn1CC1CC1	0
CCN(CC)C(=O)Sc1nc2cc(Cl)ccc2s1	0
FC(F)(F)c1ccc(N2CCN(Cc3cc(Cl)cc4c3OCOC4)CC2)nc1	-85
O=C(Nc1nccs1)c1cccc2c1-c1ccccc1C2	0
COc1ccc(-c2nc(C)c(CCNC(=O)C3CCCC3)s2)cc1	0
COc1ccc(NC(=O)C2CC3(CCN(C)CC3)c3ccccc32)cc1 (centres undefined)	0
O=C(NCCS(=O)(=O)c1ccc(F)cc1)C1OCCc2ccccc21 (centres undefined)	0
Cc1ccc2c(=O)c3ccccc3n(CCCN)c2c1C	-86.6!
CCOc1ccccc1NC(=O)c1cncc(NS(=O)(=O)c2ccc(Br)cc2)c1	0
Cc1cc(C(F)(F)F)n2nc(C3CCCN(C(=O)c4c(C)oc5c4CCCC5)C3)cc2n1 (centres undefined)	0
O=C(O)CC1CC(c2ccccc2)=NO1 (centres undefined)	0
COc1cccc(NC(=O)Nc2ccc3c(c2)C(=O)N(C)C[C@@H](OC)[C@H](C)CN[C@@H](C)CO3)c1	0
CC(C)CCN1C[C@@H]2CCN(C(=O)NC3CCCC3)CC[C@H]2S1(=O)=O	0
Cn1c2c(ccc1=O)CC(NC(=O)Cc1cccs1)CC2 (centres undefined)	0
CCOC(=O)Nc1nnc(CCc2ccccc2)s1	0
SMILES	Tgondii IFNg
Cc1onc(-c2c(F)cccc2Cl)c1C1=NCCO1	0
Cc1ccc(C(=O)N2CCCN(Cc3cccs3)CC2)c(=O)[nH]1	0
CCOC(=O)Cn1c(C)cc(=O)c2ccccc21	0
O=C(c1cccs1)N1C[C@@H]2OCCN(CCN3CCCC3)[C@H]2C1	0
Cc1nc(-c2ccccc2)nc2c1CCN(c1cnccn1)CC2	0
CC(C)c1nccc([C@@H]2C[C@H]3CCN(Cc4cnn(C)c4)C[C@@H]3O2)n1	0
OC(COCc1ccccc1)CN1CCNCC1 (centres undefined)	0
Cc1nc2nnc3ccc(C(=O)Cc4ccccn4)cc3c2n1CC1CCCO1 (centres undefined)	0
CCOc1ccccc1-c1nc(Cn2nnc(C(=O)Nc3ccc(Br)cc3)c2C)c(C)o1	0
Cc1ccc(NC(=O)CC(=O)N(CCO)CCO)cc1	0
COc1nc(OC)nc(-c2c[nH]c3ccc(C)cc23)n1	-87
O=C(NCCc1csc(-c2ccc(F)cc2)n1)c1ccccc1	-81
Cc1ccc2c(c1)C(=O)NC1(CCN(C(=O)Cc3ccccc3C)CC1)N2C	0
Clc1ccc(-c2csc(-c3ccc(-n4cncn4)nc3)n2)cc1	0
COc1ccc(-n2nnc(C(C)=O)c2NCc2ccco2)cc1	0
CCCc1sc(Nc2ccc(C(=O)OC)cc2)nc1-c1ccccc1	0
